About 7,900 targets were measured; listed, in parts, are those with a hit and a random draw of the rest. About 0.6% of all pairs of compound and target were hits.
Assays:
Assay in all cases: log2 fold change, soluble protein after heating vs DMSO (PISA); higher = thermal stabilisation; K562 cells, 10 uM, 30 min; active = over 0.2 and 3.5 SD of the protein, either way, in both replicates (recomputed)
[1] = compound: COC1=CC=C(C=C1)CN2C=CC3=C2C=C(C=C3)C(=O)NO
Summary of the method: (§1)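 Thermal stability values are relative to control samples and come from duplicates. They are expressed as log2 fold changes. For measurement, K562 cells (2×10^6 cells/mL) received 10 μM compound for 30 min, and aliquots were heated for 3 min over 48°C-58°C, pooled, and extracted at 4°C in PBS with 0.5% NP-40. Soluble protein, the supernatant after 21,000xg for 90 min, was quantified by TMTpro 16plex LC-MS/MS with equalised channel sums.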

filanesib = compound: CON(C)C(=O)N1N=C(c2cc(F)ccc2F)S[C@@]1(CCCN)c1ccccc1 [filanesib]
Summary of the method: as §1

zotarolimus = compound: CO[C@H]1C[C@@H]2CC[C@@H](C)[C@@](O)(O2)C(=O)C(=O)N2CCCC[C@H]2C(=O)O[C@H]([C@H](C)C[C@@H]2CC[C@H](n3cnnn3)[C@H](OC)C2)CC(=O)[C@H](C)/C=C(\C)[C@@H](O)[C@@H](OC)C(=O)[C@H](C)C[C@H](C)/C=C/C=C/C=C/1C [zotarolimus]
Summary of the method: as §1

idasanutlin = compound: COc1cc(C(=O)O)ccc1NC(=O)[C@@H]1N[C@@H](CC(C)(C)C)[C@](C#N)(c2ccc(Cl)cc2F)[C@H]1c1cccc(Cl)c1F [idasanutlin]
Summary of the method: as §1

alisertib = compound: COc1cc(Nc2ncc3c(n2)-c2ccc(Cl)cc2C(c2c(F)cccc2OC)=NC3)ccc1C(=O)O [alisertib]
Summary of the method: as §1

[2] = compound: COc1cc2nc(-c3cc(F)ccc3O)nc(N[C@@H]3CNC[C@H]3C(C)(C)O)c2cc1OC
Summary of the method: as §1

gefitinib = compound: COc1cc2ncnc(Nc3ccc(F)c(Cl)c3)c2cc1OCCCN1CCOCC1 [gefitinib]
Summary of the method: as §1

[3] = compound: COc1cccc2cc(-c3nc([C@H]4CC[C@H](C(=O)O)CC4)n4ncnc(N)c34)[nH]c12
Summary of the method: as §1

lapatinib = compound: CS(=O)(=O)CCNCc1ccc(-c2ccc3ncnc(Nc4ccc(OCc5cccc(F)c5)c(Cl)c4)c3c2)o1 [lapatinib]
Summary of the method: as §1

pictilisib = compound: CS(=O)(=O)N1CCN(Cc2cc3nc(-c4cccc5[nH]ncc45)nc(N4CCOCC4)c3s2)CC1 [pictilisib]
Summary of the method: as §1

Measured: log2 fold change

NDUFB1 (UniProt O75438)
Sequence of UniProt O75438 (O75438 whole entry, looked up): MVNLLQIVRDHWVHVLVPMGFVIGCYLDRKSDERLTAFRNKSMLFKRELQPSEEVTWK
inactive: [1] 0.031 | filanesib -0.029 | zotarolimus -0.055 | idasanutlin 0.029 | alisertib -0.062 | [2] -0.08 | gefitinib 0.083 | [3] 0.076 | lapatinib -0.028 | pictilisib -0.196

OGFOD1 (UniProt Q8N543)
inactive: filanesib -0.05 | zotarolimus -0.02 | idasanutlin -0.038 | alisertib -0.021 | [2] 0.001 | gefitinib 0.015 | [3] 0.041 | lapatinib -0.034 | pictilisib 0.065
active: [1] -0.294

NA isoform 3 (UniProt Q4G0T1)
inactive: [1] -0.007 | filanesib 0.049 | zotarolimus 0.044 | idasanutlin 0.052 | alisertib -0.09 | [2] 0.039 | gefitinib 0.016 | [3] 0.106 | lapatinib 0.112

NRDC isoform 2 (UniProt O43847)
Sequence of UniProt O43847 (O43847 whole entry, looked up): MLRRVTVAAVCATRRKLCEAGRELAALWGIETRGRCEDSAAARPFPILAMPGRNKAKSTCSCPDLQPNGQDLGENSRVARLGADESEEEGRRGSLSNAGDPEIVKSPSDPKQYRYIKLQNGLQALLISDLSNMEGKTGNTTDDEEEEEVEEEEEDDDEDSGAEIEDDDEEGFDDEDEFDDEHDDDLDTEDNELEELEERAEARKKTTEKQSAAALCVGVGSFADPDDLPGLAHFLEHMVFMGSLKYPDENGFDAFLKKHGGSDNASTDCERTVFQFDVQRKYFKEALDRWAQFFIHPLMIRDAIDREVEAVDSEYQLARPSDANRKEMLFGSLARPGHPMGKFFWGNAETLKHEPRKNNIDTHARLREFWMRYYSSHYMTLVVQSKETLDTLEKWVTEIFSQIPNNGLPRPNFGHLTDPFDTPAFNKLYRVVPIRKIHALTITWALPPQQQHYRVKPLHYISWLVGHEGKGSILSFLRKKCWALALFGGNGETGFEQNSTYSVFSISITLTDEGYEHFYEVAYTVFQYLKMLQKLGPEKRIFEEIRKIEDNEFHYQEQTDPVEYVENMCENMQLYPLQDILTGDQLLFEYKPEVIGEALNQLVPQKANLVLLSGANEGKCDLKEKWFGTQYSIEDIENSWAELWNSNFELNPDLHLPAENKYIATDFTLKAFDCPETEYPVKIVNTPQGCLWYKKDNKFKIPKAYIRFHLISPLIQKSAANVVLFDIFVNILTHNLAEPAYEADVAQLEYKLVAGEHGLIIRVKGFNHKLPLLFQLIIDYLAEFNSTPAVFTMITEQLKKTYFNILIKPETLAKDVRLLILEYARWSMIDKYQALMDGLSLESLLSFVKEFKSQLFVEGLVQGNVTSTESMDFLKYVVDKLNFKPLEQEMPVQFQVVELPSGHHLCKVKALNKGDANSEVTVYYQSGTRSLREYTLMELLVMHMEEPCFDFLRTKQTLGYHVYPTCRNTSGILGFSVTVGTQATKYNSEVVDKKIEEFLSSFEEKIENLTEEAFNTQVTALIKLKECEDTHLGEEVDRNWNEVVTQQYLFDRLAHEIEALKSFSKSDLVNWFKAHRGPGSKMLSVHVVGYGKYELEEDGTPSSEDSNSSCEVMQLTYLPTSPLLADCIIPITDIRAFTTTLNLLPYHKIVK
inactive: [1] 0 | filanesib -0.038 | zotarolimus 0.005 | idasanutlin -0.026 | alisertib 0.013 | [2] 0.076 | gefitinib -0.022 | [3] -0.001 | lapatinib -0.019 | pictilisib -0.029

NFX1 (UniProt Q12986)
inactive: [1] -0.152 | filanesib 0.133 | zotarolimus -0.141 | idasanutlin 0.102 | alisertib 0.203 | [2] 0.079 | gefitinib 0.037 | [3] -0.012 | lapatinib 0.112 | pictilisib 0.004

NRF1 isoform 4 (UniProt Q16656)
inactive: [1] 0.048 | filanesib -0.054 | zotarolimus 0.098 | idasanutlin 0.03 | alisertib -0.077 | [2] -0.135 | gefitinib 0.03 | [3] 0.019 | lapatinib -0.078 | pictilisib 0.167

NT5DC1 (UniProt Q5TFE4)
inactive: [1] 0.016 | filanesib -0.067 | zotarolimus 0.019 | idasanutlin -0.122 | alisertib -0.015 | [2] 0.04 | gefitinib 0.018 | [3] 0.02 | lapatinib 0.074 | pictilisib 0.097

NNMT (UniProt P40261)
inactive: [1] -0.057 | filanesib -0.163 | zotarolimus -0.001 | idasanutlin -0.076 | alisertib -0.06 | [2] 0.216 | gefitinib 0.041 | [3] 0.017 | lapatinib -0.019 | pictilisib 0.06

NCAPD2 (UniProt Q15021)
inactive: [1] 0.025 | filanesib -0.006 | zotarolimus 0.061 | idasanutlin -0.072 | alisertib -0.005 | [2] 0.092 | gefitinib 0.029 | [3] -0.138 | lapatinib -0.024 | pictilisib 0.059

NAPG (UniProt Q99747)
Sequence of UniProt Q99747 (Q99747 whole entry, looked up): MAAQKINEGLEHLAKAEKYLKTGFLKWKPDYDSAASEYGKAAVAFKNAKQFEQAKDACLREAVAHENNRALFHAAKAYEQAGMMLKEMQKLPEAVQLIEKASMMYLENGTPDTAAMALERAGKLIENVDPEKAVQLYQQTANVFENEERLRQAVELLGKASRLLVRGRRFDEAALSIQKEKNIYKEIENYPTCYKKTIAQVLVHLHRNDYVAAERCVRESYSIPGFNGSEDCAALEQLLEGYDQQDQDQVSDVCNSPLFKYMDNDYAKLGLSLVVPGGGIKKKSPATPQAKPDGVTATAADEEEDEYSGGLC
inactive: [1] 0.046 | filanesib -0.046 | zotarolimus 0.052 | idasanutlin -0.001 | alisertib -0.005 | [2] -0.066 | gefitinib 0.025 | [3] -0.089 | lapatinib 0.029 | pictilisib -0.008

OSBPL8 (UniProt Q9BZF1)
inactive: [1] 0.034 | filanesib 0.077 | zotarolimus -0.067 | idasanutlin -0.016 | alisertib -0.052 | [2] -0.086 | gefitinib 0.23 | [3] -0.22 | lapatinib 0.142 | pictilisib -0.015

NME2P1 (UniProt O60361)
inactive: [1] -0.256 | filanesib 0.058 | zotarolimus -0.111 | idasanutlin -0.367 | alisertib -0.089 | [2] 0.122 | gefitinib -0.01 | [3] 0.084 | lapatinib -0.075 | pictilisib -0.041

NFYB (UniProt P25208)
inactive: [1] 0.245 | filanesib -0.036 | zotarolimus -0.024 | idasanutlin 0.066 | alisertib -0.097 | [2] -0.047 | gefitinib 0.039 | [3] 0.02 | lapatinib 0.078 | pictilisib -0.155

NOSIP (UniProt Q9Y314)
Sequence of UniProt Q9Y314 (Q9Y314 whole entry, looked up): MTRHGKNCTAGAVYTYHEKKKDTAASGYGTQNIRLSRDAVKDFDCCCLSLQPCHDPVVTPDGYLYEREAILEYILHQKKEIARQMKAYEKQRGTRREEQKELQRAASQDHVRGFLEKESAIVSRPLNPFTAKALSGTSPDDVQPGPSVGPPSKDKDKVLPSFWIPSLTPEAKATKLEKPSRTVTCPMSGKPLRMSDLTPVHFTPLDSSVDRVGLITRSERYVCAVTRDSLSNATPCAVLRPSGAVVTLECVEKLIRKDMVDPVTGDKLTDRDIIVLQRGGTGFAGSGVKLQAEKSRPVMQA
inactive: [1] -0.069 | filanesib 0.143 | zotarolimus -0.018 | idasanutlin 0.029 | alisertib 0.166 | [2] 0.174 | gefitinib 0.156 | [3] -0.053 | lapatinib -0.046 | pictilisib -0.067

NAT14 (UniProt Q8WUY8)
Sequence of UniProt Q8WUY8 (Q8WUY8 whole entry, looked up): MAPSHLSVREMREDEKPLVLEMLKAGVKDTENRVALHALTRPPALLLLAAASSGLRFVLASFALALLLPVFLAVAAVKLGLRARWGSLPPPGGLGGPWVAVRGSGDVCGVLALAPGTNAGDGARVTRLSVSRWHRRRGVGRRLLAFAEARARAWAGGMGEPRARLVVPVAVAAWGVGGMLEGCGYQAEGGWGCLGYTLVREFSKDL
inactive: [1] 0.151 | filanesib -0.001 | zotarolimus 0.107 | idasanutlin -0.041 | alisertib -0.013 | [2] -0.086 | gefitinib -0.016 | [3] 0.12 | lapatinib 0.081

MYH16 (UniProt Q9H6N6)
inactive: filanesib -0.263 | zotarolimus -0.118 | idasanutlin -0.066 | alisertib 0.163 | [2] -0.052 | gefitinib -0.03 | [3] -0.031 | lapatinib 0.204 | pictilisib -0.448
active: [1] 0.886

MRPS17 (UniProt Q9Y2R5)
inactive: [1] -0.089 | filanesib 0.038 | zotarolimus 0.047 | idasanutlin -0.254 | alisertib -0.043 | [2] -0.025 | gefitinib 0.039 | [3] -0.016 | lapatinib 0.113 | pictilisib 0.035

MRPS21 (UniProt P82921)
inactive: [1] 0.007 | filanesib 0.032 | zotarolimus 0.026 | idasanutlin -0.293 | alisertib 0.043 | [2] -0.053 | gefitinib 0.019 | [3] 0.021 | lapatinib 0.261

MYSM1 (UniProt Q5VVJ2)
inactive: [1] -0.063 | filanesib -0.007

MT-ND1 (UniProt P03886)
Sequence of UniProt P03886 (P03886 whole entry, looked up): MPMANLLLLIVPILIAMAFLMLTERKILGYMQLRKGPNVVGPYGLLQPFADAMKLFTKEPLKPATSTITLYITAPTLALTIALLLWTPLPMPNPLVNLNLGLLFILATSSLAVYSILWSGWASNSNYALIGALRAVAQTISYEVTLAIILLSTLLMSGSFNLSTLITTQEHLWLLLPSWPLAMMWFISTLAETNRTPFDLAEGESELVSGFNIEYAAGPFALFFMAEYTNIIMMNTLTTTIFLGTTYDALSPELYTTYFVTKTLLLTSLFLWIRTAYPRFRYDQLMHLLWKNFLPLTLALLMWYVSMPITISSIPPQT
inactive: [1] -0.051 | filanesib 0.053 | zotarolimus 0.131 | idasanutlin -0.141 | alisertib -0.015 | [2] -0.152 | gefitinib 0.1 | [3] 0.051 | lapatinib -0.113

MRPS10 (UniProt P82664)
inactive: [1] -0.041 | filanesib 0.045 | zotarolimus 0.08 | idasanutlin -0.088 | alisertib -0.014 | [2] -0.017 | gefitinib -0.042 | [3] 0.012 | lapatinib 0.069 | pictilisib -0.112

NPC1L1 (UniProt Q9UHC9)
Sequence of UniProt Q9UHC9 (Q9UHC9 whole entry, looked up): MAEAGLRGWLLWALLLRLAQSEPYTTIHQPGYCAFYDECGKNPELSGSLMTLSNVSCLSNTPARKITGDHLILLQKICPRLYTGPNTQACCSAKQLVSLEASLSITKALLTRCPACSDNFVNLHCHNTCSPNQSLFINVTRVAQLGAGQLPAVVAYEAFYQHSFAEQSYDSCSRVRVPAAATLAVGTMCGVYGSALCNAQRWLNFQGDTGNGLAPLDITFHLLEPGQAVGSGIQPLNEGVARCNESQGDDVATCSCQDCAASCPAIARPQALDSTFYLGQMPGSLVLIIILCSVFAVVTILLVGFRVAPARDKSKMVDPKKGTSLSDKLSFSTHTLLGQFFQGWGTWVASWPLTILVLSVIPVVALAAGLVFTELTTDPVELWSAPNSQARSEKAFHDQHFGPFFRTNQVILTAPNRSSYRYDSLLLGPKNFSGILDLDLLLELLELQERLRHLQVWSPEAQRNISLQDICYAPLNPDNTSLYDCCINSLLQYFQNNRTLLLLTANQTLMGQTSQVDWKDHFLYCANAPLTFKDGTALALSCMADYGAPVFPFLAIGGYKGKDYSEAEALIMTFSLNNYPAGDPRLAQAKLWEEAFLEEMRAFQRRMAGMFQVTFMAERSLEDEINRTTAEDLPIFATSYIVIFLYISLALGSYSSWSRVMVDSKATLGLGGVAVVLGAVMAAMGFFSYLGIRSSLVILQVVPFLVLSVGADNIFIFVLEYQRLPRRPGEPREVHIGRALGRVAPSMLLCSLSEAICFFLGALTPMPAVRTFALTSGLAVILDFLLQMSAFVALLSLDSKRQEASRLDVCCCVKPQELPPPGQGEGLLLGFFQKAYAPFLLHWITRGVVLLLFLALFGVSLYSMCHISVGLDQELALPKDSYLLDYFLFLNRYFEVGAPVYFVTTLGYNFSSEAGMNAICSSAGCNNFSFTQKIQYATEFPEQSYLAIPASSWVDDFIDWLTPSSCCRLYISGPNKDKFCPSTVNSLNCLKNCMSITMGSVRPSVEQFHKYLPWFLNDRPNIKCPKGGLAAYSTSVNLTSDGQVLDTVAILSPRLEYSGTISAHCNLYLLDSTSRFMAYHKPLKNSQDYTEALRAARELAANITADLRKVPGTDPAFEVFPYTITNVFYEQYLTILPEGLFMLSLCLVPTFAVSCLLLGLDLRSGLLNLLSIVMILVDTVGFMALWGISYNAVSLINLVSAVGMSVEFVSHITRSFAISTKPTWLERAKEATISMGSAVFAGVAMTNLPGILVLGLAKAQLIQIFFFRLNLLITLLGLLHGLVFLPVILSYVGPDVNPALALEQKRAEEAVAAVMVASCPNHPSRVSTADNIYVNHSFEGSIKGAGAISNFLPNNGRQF
inactive: [1] -0.177 | filanesib -0.099 | zotarolimus -0.09 | idasanutlin -0.041 | alisertib -0.144 | [2] 0.079 | gefitinib 0.557 | [3] 0.106 | lapatinib -0.105

MYH10 isoform 3 (UniProt P35580)
inactive: [1] 0.092 | filanesib -0.116 | zotarolimus 0.011 | idasanutlin -0.065 | alisertib -0.025 | [2] 0.036 | gefitinib -0.005 | [3] -0.007 | lapatinib -0.006 | pictilisib -0.033

NDUFA12 (UniProt Q9UI09)
Sequence of UniProt Q9UI09 (Q9UI09 whole entry, looked up): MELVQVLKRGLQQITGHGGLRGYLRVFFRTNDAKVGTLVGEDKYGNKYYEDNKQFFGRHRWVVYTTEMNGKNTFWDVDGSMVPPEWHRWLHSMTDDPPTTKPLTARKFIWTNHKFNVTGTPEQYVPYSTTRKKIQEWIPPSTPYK
inactive: [1] -0.011 | filanesib -0.071 | zotarolimus 0.002 | idasanutlin -0.213 | alisertib 0.019 | [2] -0.167 | gefitinib -0.086 | [3] 0.056 | lapatinib -0.04 | pictilisib 0.023

OXA1L (UniProt Q15070)
inactive: [1] -0.023 | filanesib -0.123 | zotarolimus 0.009 | idasanutlin -0.029 | alisertib 0.003 | [2] -0.186 | gefitinib -0.004 | [3] 0.053 | lapatinib 0.013 | pictilisib 0.058

PAFAH1B3 (UniProt Q15102)
inactive: [1] -0.01 | filanesib -0.024 | zotarolimus 0.037 | idasanutlin -0.033 | alisertib -0.044 | [2] 0.03 | gefitinib 0.043 | [3] 0.057 | lapatinib -0.054 | pictilisib 0.079

NPEPPS (UniProt P55786)
Sequence of UniProt P55786 (P55786 whole entry, looked up): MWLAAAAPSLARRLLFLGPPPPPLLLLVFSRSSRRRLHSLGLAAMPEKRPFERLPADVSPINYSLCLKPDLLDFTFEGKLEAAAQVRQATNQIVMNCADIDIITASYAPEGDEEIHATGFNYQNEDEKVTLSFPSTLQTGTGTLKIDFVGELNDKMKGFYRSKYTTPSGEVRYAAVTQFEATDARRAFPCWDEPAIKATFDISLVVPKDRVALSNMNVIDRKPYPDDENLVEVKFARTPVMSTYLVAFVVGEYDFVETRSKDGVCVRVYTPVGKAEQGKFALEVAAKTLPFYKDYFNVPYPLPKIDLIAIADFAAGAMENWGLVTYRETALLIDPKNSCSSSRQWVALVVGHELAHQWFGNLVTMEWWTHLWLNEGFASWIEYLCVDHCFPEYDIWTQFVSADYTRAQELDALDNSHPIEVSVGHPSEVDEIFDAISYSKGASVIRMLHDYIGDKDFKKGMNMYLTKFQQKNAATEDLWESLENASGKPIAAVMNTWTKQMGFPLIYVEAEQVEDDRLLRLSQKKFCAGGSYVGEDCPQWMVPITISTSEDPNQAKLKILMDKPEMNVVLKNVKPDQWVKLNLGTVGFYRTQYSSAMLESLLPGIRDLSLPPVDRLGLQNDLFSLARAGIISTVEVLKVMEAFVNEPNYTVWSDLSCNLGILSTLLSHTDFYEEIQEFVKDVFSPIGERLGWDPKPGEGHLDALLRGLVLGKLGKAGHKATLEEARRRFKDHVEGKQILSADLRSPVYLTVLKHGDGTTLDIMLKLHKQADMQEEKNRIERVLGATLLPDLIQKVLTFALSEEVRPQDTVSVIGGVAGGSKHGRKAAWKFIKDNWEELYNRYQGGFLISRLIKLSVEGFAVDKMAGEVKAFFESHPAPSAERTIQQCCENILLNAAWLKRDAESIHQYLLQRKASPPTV
inactive: filanesib -0.056 | idasanutlin -0.072 | alisertib -0.017 | [2] 0.037 | gefitinib -0.026 | [3] 0.066 | lapatinib -0.002 | pictilisib -0.001
active: [1] 0.22 | zotarolimus 0.338

MT-ATP6 (UniProt P00846)
Sequence of UniProt P00846 (P00846 whole entry, looked up): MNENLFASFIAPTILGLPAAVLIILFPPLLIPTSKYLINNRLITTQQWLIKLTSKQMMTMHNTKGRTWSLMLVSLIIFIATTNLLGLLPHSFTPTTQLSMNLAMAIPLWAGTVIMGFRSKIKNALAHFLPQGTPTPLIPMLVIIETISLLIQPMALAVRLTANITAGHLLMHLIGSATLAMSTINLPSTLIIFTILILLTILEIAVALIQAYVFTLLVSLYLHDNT
inactive: [1] -0.018 | filanesib -0.036 | zotarolimus -0.022 | idasanutlin -0.084 | alisertib -0.05 | [2] 0.133 | gefitinib 0.05 | [3] 0.055 | lapatinib -0.105 | pictilisib 0.208
